# Experiments:
# [1] = target: Serine/threonine-protein kinase MARK2 (Homo sapiens) (UniProt Q7KZI7); conditions: at 1 µM
# [2] = target: PAS domain-containing serine/threonine-protein kinase (Homo sapiens) (UniProt Q96RG2); conditions: at 0.1 µM
# [3] = target: PAS domain-containing serine/threonine-protein kinase (Homo sapiens) (UniProt Q96RG2); conditions: at 1 µM
# [4] = target: Phosphorylase b kinase gamma catalytic chain, skeletal muscle/heart isoform (Homo sapiens) (UniProt Q16816); conditions: at 0.1 µM
# Phosphorylase b kinase gamma catalytic chain, skeletal muscle/heart isoform (Homo sapiens), sequence (Q16816 whole entry, looked up, canonical isoform): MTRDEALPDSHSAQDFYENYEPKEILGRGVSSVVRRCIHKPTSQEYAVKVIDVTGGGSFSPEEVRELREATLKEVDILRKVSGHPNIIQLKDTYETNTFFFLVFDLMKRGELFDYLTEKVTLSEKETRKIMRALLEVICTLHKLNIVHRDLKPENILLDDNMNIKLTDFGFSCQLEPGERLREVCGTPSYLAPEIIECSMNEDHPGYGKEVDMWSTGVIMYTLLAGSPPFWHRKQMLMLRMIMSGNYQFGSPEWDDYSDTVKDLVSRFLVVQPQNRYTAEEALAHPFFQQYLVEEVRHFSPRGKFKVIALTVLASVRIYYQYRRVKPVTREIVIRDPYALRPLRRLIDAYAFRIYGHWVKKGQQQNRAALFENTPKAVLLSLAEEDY
# [5] = target: Phosphorylase b kinase gamma catalytic chain, skeletal muscle/heart isoform (Homo sapiens) (UniProt Q16816); conditions: at 1 µM
# [6] = target: T1, Phosphorylase b kinase gamma catalytic chain, liver/testis isoform (Homo sapiens) (UniProt P15735); conditions: at 0.1 µM
# T1 sequence (whole entry): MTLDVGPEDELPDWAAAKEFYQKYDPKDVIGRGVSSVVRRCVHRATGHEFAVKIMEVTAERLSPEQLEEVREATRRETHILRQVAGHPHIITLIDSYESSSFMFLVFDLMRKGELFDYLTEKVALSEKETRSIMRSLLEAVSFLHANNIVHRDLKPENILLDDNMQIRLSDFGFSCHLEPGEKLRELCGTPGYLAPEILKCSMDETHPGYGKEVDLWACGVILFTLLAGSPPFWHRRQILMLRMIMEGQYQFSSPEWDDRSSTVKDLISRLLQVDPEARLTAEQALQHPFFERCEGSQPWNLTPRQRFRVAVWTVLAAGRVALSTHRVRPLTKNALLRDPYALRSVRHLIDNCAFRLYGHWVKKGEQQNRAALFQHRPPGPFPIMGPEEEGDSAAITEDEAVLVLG
# [7] = target: T1, Phosphorylase b kinase gamma catalytic chain, liver/testis isoform (Homo sapiens); conditions: at 1 µM
# [8] = target: Serine/threonine-protein kinase pim-1 (Homo sapiens) (UniProt P11309); conditions: at 0.1 µM
# Serine/threonine-protein kinase pim-1 (Homo sapiens), sequence (P11309 whole entry, looked up): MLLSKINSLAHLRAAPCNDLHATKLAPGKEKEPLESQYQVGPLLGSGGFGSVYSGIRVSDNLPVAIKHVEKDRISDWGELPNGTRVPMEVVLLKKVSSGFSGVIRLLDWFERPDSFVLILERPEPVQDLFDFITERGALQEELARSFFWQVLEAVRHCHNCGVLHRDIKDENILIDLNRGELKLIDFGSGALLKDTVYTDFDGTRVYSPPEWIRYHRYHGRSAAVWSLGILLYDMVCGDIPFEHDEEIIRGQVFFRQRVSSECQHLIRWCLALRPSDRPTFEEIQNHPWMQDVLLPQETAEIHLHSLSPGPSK
# [9] = target: Serine/threonine-protein kinase pim-1 (Homo sapiens) (UniProt P11309); conditions: at 1 µM
# [10] = target: Serine/threonine-protein kinase pim-2 (Homo sapiens) (UniProt Q9P1W9); conditions: at 0.1 µM
# [11] = target: Serine/threonine-protein kinase pim-2 (Homo sapiens) (UniProt Q9P1W9); conditions: at 1 µM
# [12] = target: Serine/threonine-protein kinase pim-3 (Homo sapiens) (UniProt Q86V86); conditions: at 0.1 µM
# [13] = target: Serine/threonine-protein kinase pim-3 (Homo sapiens) (UniProt Q86V86); conditions: at 1 µM
# [14] = target: T2, MAP kinase-activated protein kinase 5 (Homo sapiens) (UniProt Q8IW41); conditions: at 0.1 µM
# T2 sequence (whole entry): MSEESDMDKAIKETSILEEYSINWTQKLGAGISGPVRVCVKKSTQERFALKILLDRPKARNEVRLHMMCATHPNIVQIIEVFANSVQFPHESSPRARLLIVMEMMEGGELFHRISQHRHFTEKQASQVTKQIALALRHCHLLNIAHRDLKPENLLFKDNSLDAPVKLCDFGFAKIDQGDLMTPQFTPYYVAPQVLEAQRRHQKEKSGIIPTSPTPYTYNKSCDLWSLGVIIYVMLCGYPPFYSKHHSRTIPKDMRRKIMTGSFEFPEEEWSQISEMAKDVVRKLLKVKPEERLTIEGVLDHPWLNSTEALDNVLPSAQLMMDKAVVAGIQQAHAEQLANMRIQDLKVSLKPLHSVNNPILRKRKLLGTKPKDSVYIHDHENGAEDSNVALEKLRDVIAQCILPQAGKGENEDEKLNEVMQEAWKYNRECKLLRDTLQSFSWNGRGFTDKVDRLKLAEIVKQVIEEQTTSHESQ
# [15] = target: T2, MAP kinase-activated protein kinase 5 (Homo sapiens); conditions: at 1 µM
# [16] = target: Serine/threonine-protein kinase SIK1 (Homo sapiens) (UniProt P57059); conditions: at 0.1 µM
# Serine/threonine-protein kinase SIK1 (Homo sapiens), sequence (P57059 whole entry): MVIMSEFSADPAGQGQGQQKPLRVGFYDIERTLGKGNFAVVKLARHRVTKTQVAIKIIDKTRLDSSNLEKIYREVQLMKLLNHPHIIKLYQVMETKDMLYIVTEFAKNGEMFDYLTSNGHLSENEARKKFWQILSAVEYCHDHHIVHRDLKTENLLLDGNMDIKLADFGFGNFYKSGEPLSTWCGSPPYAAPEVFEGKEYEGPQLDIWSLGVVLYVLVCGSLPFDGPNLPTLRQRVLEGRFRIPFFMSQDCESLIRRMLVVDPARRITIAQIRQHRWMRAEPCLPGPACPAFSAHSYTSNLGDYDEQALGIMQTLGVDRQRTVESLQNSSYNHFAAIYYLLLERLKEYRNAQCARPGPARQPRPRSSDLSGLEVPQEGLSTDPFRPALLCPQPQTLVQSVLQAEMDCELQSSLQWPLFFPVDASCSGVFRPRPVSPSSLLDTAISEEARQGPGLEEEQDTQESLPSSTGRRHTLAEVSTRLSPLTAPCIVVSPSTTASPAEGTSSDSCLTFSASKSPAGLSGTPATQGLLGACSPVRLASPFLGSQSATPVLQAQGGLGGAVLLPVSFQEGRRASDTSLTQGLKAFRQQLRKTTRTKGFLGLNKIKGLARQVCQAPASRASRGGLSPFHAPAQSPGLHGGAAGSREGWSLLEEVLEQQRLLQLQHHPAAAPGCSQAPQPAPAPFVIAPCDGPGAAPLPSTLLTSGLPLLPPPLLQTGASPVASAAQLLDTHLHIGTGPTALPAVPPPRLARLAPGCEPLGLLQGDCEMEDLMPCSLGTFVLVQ
# [17] = target: Serine/threonine-protein kinase SIK1 (Homo sapiens) (UniProt P57059); conditions: at 1 µM
# [18] = target: Serine/threonine-protein kinase SIK2 (Homo sapiens) (UniProt Q9H0K1); conditions: at 0.1 µM
# Serine/threonine-protein kinase SIK2 (Homo sapiens), sequence (Q9H0K1 whole entry, looked up): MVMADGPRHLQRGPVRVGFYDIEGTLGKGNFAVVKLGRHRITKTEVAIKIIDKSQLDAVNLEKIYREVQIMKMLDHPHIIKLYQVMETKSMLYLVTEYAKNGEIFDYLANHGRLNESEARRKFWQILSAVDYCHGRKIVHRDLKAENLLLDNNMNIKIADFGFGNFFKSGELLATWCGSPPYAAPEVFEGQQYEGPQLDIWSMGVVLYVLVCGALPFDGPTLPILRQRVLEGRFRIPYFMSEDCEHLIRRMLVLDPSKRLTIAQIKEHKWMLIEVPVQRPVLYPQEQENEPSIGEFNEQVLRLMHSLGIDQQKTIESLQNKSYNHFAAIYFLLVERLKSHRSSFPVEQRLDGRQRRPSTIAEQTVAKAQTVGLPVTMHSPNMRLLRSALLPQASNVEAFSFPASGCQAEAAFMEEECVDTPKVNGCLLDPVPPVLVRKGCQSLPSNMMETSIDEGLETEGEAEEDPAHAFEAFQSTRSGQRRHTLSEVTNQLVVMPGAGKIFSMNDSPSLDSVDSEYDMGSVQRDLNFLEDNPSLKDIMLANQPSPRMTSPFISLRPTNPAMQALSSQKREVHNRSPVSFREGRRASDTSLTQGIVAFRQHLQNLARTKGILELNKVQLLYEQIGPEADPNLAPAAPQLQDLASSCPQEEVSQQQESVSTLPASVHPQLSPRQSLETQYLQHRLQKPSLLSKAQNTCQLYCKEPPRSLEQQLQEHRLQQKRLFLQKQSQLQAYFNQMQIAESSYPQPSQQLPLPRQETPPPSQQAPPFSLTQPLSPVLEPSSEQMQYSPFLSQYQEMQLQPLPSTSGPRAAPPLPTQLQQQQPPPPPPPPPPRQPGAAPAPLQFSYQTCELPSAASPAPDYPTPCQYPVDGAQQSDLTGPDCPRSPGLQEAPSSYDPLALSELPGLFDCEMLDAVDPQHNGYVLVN
# [19] = target: Serine/threonine-protein kinase SIK2 (Homo sapiens) (UniProt Q9H0K1); conditions: at 1 µM
# [20] = target: T3, Serine/threonine-protein kinase TBK1 (Homo sapiens) (UniProt Q9UHD2); conditions: at 0.1 µM;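 also: values are the mean TBK1 inhibition, taken from the GSK PKIS screening data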
# T3 sequence (whole entry): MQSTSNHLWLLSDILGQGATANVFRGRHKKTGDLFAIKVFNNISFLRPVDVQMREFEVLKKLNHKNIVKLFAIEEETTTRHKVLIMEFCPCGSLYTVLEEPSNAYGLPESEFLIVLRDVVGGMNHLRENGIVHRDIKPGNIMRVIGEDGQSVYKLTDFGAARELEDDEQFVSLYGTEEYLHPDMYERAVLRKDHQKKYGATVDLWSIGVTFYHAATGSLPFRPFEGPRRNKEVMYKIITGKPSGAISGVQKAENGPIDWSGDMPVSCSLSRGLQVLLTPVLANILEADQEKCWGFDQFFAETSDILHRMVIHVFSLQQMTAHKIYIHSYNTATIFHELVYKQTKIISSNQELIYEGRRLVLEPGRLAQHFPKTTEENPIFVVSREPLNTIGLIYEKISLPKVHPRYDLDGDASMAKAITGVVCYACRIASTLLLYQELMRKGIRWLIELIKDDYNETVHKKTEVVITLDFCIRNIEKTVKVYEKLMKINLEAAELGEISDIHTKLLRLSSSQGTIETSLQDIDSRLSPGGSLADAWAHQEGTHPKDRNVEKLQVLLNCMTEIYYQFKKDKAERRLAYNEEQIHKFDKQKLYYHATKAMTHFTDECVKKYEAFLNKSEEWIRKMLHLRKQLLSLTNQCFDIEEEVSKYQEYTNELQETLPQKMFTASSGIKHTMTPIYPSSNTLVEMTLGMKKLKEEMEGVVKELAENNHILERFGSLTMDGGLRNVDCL
# Serine/threonine-protein kinase MARK2 (Homo sapiens), sequence (Q7KZI7 whole entry, the tested form may be a part): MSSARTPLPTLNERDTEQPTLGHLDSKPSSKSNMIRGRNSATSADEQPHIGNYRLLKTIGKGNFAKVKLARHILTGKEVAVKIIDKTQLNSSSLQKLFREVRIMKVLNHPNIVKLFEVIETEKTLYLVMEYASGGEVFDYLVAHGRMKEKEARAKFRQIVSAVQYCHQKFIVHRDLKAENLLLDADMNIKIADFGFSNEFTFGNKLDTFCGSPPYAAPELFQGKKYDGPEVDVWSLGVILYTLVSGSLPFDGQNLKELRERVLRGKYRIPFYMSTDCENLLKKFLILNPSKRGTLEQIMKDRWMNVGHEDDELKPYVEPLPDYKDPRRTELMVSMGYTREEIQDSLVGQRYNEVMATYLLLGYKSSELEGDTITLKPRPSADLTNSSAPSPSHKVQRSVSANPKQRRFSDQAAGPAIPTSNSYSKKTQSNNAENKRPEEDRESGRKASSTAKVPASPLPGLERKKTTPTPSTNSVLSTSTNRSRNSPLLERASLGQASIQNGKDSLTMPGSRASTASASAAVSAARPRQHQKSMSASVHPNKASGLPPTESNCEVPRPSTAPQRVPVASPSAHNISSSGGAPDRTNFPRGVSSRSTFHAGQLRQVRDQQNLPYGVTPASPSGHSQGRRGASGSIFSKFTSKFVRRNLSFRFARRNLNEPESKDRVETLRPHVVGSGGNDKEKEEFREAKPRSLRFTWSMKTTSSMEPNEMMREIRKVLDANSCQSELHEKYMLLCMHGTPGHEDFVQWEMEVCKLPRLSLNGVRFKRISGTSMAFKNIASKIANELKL
# PAS domain-containing serine/threonine-protein kinase (Homo sapiens), sequence (Q96RG2 whole entry, the tested form may be a part, canonical isoform): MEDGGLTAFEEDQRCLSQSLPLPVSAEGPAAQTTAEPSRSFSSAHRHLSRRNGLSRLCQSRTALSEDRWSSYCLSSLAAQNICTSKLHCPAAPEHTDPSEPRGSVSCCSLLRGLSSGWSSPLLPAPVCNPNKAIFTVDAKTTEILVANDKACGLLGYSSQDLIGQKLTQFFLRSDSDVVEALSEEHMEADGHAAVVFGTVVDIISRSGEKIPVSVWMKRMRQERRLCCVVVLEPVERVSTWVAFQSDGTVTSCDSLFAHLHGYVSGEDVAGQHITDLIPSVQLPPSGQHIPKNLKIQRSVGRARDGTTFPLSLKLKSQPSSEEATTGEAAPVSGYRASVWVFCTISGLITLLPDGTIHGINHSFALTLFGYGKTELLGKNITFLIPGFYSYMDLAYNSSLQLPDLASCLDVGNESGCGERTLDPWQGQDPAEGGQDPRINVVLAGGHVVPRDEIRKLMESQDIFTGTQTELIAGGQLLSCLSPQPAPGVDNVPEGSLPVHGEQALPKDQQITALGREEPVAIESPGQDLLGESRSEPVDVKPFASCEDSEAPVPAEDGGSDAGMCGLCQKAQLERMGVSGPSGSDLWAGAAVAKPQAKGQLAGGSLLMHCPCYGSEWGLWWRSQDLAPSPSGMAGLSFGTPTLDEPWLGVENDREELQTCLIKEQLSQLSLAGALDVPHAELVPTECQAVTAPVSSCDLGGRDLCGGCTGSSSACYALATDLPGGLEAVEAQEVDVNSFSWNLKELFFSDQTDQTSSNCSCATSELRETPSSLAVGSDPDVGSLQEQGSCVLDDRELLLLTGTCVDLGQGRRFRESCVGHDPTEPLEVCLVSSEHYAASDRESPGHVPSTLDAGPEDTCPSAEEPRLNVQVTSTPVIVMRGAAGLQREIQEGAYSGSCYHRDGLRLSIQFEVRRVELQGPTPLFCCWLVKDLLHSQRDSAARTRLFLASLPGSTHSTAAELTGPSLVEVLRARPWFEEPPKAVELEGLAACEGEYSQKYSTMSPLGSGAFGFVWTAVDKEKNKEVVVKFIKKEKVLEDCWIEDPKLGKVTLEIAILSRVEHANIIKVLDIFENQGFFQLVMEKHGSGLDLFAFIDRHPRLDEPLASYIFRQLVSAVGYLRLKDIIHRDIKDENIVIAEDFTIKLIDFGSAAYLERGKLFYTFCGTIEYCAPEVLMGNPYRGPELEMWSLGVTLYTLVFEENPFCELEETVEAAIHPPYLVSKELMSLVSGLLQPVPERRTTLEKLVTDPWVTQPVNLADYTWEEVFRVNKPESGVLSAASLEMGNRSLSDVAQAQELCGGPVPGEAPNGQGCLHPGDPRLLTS
SMILES,inhibition [1],inhibition [2],inhibition [3],inhibition [4],inhibition [5],inhibition [6],inhibition [7],inhibition [8],inhibition [9],inhibition [10],inhibition [11],inhibition [12],inhibition [13],inhibition [14],inhibition [15],inhibition [16],inhibition [17],inhibition [18],inhibition [19],inhibition [20]
COc1ccc(-c2coc3ncnc(N)c23)cc1,2.28%,-0.15%,-1.42%,3.44%,6.53%,4.41%,2.09%,1.29%,1.42%,0.43%,1.01%,-0.83%,-1.2%,0.93%,0.22%,1.16%,10.4%,5.46%,7.65%,-0.45%
NS(=O)(=O)c1cccc(-c2ccc3c(NC(=O)C4CC4)n[nH]c3c2)c1,4.42%,-1.09%,-1.37%,2.99%,2.11%,-4.36%,-2.76%,-0.14%,1.01%,0.46%,0.35%,-1.61%,1.3%,-0.5%,0.65%,-8.4%,-0.1%,-0.65%,-7.23%,0.24%
Cn1cc(C=C2C(=O)Nc3cccnc32)c2ccccc21,5.73%,-0.07%,-2.27%,4.46%,20.8%,2.23%,2.8%,1.3%,10.4%,0.38%,3.47%,0.47%,11.5%,0.25%,1.48%,-0.28%,9.48%,2.86%,4.37%,2.42%
CCCN1CCC(Oc2cc(Nc3nc(Nc4cccc(F)c4C(N)=O)c4cc[nH]c4n3)c(OC)cc2Cl)CC1,1.3%,0.73%,1.6%,1.4%,24.2%,-0.41%,0.31%,4.08%,25.4%,0.5%,2.68%,1.54%,10.5%,-0.3%,-0.07%,-0.37%,2.28%,-0.16%,-0.62%,-0.35%
CC1=C(C(=O)Nc2ccc3[nH]ncc3c2)C(c2ccc(Cl)c(Cl)c2)CC(=O)N1 (stereo not given),3.36%,-0.49%,-1.74%,1.04%,2.45%,2.86%,-0.26%,-0.12%,0.22%,0.05%,-1.37%,-0.64%,-1.31%,0.08%,-1.02%,6.5%,2.84%,-0.93%,2.87%,-0.19%
NS(=O)(=O)c1ccc(N/N=C2\C(=O)Nc3ccc(C(=O)NCCc4c[nH]cn4)cc32)cc1,40.4%,0.48%,-3.06%,14.2%,58.7%,8.35%,24%,10.5%,51.7%,3.79%,24.7%,4.71%,44.7%,1.41%,2.5%,11.7%,32.5%,6.36%,16.9%,3.67%
Nc1ncnc2occ(-c3ccc(NC(=O)Nc4cccc(C(F)(F)F)c4)cc3)c12,3.83%,-0.58%,0.31%,6.3%,10.2%,6.43%,4.64%,1.56%,2.28%,0.42%,0.72%,0.78%,0.9%,1.67%,1.36%,-0.49%,9.69%,4.8%,3.6%,3.95%
NC(=O)c1cccc(Nc2nccc(Nc3cccc4[nH]ncc34)n2)c1,10.3%,0.03%,1.81%,0.63%,12.6%,-5.45%,-1.62%,0.6%,1.43%,0.4%,1.09%,-0.77%,3.49%,-1.41%,-1%,14.8%,68.5%,-4.28%,32.5%,0.88%
CCn1c(-c2nonc2N)nc2ccncc21,1.6%,0.79%,0.01%,1.54%,2.74%,2.66%,-0.15%,-0.28%,-0.66%,0.35%,0.12%,-0.49%,-1.56%,0.36%,-0.69%,-0.38%,8.47%,5.56%,3.95%,2.23%
CN1CCC(C(=O)Nc2n[nH]c3nnc(-c4ccccc4)cc23)CC1,0.72%,0.17%,0.71%,5.33%,11.3%,6.18%,9.48%,1.63%,3.41%,0.6%,1.49%,-0.11%,3.84%,1.41%,3.73%,7.3%,7.57%,6.82%,8.16%,2.09%
NC(=O)c1ccc(-c2nc(-c3ccccn3)c(-c3ccc4c(c3)OCO4)[nH]2)cc1,-0.45%,0.34%,1.31%,2.92%,4.79%,3.32%,3.73%,-0.68%,0.92%,0.03%,0.78%,0.11%,0.3%,0.77%,1.22%,3.17%,5.25%,7.51%,11.6%,2.24%
Cc1nn(C)c2cc(N(C)c3ccnc(Nc4cccc(S(N)(=O)=O)c4)n3)ccc12,1.25%,-0.56%,-0.33%,3.53%,8.04%,2.44%,2.5%,1.18%,0.82%,0.22%,0.81%,0.16%,-0.2%,0.87%,1.23%,9.49%,55.3%,7.91%,24.3%,2.88%
CCn1c(-c2nonc2N)nc2c(C#CC(C)(C)O)nc(OC[C@@H](N)c3ccccc3)cc21,13.6%,0.65%,16%,0.84%,4.71%,-2.07%,-2.54%,1.15%,3.59%,0.23%,2.38%,0.56%,5.51%,-0.92%,-1.02%,1.01%,0.3%,-1.91%,1.75%,0.4%
